Bioassay records deposited in PubChem BioAssay by several laboratories.
GRIN3A LBD mod = modulators (binders) of human NR3A ligand-binding domain; AID 1259313; Tm shift relative to glycine control, % at 25 µM; 2.5% of 340,000 active; NR3A LBD differential scanning fluorimetry, Tm shift; 0% = protein alone, 100% = glycine-bound protein;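 active means melting temperature shift of at least 10% of the positive control shift, at one fixed dose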
dFosB activator = activators of mouse delta FosB homodimer. P13346. purified delta FosB, TAMRA-CDK5 oligo fluorescence polarization; percent of positive-control signal above neutral wells. activation, % at 25 µM. 0.99% of 340,000 active;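 active means mean activation above about 17%, with every replicate also reaching it, limit read from the data, passing the limit was not always enough; inconclusive means only one of the two conditions met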
Target sequence (P13346 whole entry, looked up): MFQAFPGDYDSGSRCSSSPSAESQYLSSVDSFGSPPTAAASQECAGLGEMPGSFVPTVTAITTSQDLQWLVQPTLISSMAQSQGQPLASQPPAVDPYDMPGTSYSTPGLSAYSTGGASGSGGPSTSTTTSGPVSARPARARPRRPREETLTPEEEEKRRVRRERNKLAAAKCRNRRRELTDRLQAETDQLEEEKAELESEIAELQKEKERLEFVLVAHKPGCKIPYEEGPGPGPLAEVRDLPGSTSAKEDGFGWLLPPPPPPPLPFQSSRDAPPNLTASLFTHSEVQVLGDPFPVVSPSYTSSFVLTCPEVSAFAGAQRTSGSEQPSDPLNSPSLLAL
ZTA DNA inh = counter-screen for EBNA-1 inhibitors: inhibitors of Epstein-Barr virus ZTA; P03206; ZTA-DNA binding, fluorescence polarization; inhibition, % at 11 µM; 0.15% of 320,000 active; AID 2234; in the data active means inhibition above about 33%
Target sequence (P03206 whole entry, looked up): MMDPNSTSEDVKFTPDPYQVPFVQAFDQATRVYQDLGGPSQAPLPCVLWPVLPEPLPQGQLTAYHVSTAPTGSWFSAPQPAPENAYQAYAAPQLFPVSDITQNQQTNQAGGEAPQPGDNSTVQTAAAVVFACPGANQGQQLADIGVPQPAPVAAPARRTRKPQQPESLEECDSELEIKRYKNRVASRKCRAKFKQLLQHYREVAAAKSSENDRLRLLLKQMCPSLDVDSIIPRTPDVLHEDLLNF
TPT1 inhibitor = C. albicans TPT1 enzyme inhibition; recombinant caTPT1, FP RNA substrate dephosphorylation; inhibition, % at 5 µM; 0.81% of 300,000 active;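 active means inhibition above the mean of all tested compounds plus 3 SD, set per screening campaign, cut at about 24% in these data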
Rpn11 inh = blocks the human proteasome subunit Rpn11; human 26S proteasome, Ub4-pepOG fluorescence polarization; 20S core pre-blocked with epoxomicin; AID 588493; O00487; inhibition, % at 20 µM; 0.59% of 360,000 active;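 active means inhibition at 20 µM, scaled to each plate's controls, above about 33%, limit read from the data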
EBNA-1 inhibitor = blocks EBNA-1 binding to DNA; EBNA-1 DNA binding, fluorescence polarization; inhibition, % at 14.8 µM; 0.34% of 300,000 active; AID 1950; in the data active means inhibition above about 28%
EBNA-1 inh conf = EBNA-1 (EBV) inhibition, confirmation; shares compounds with EBNA-1 inhibitor; Recombinant EBNA-1 DBD, Cy5-DNA fluorescence polarization; inhibition, % at 14.8 µM; 35% of 830 active; AID 2292;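 active means mean inhibition across replicates above a set limit taken from the earlier primary screen, cut at about 28% in these data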
ZTA DNA inh trip = blocks Epstein-Barr virus ZTA in triplicate, EBNA-1 counter-screen | Zta-ZRE DNA binding, Cy5 fluorescence polarization | shares compounds with EBNA-1 inhibitor | inhibition, % at 11.1 µM | 830 tested, under 10 active | AID 2328;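 active means mean inhibition over triplicates above a set limit taken from the primary EBNA-1 screen, cut at about 37% in these data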;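 further: purified full length Zta protein with Cy5 labeled ZRE DNA probe; inhibitors lower polarization by freeing the labeled DNA probe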
Hits are given with their value; i = inactive; ? = inconclusive; nt = not tested or not shown; + = active, no number. In the library only some 4.5% were active in any assay of this set; here they are far more common.

SMILES | GRIN3A LBD mod | dFosB activator | ZTA DNA inh | TPT1 inhibitor | Rpn11 inh | EBNA-1 inhibitor | EBNA-1 inh conf | ZTA DNA inh trip
CCN(CC)S(=O)(=O)c1ccc(C(=O)Nc2nnc(NC(=S)Nc3ccccc3)s2)cc1 | 28 | i | i | i | i | 38 | 75 | i
CCOC(=O)c1c(C)[nH]c(C(=O)COC(=O)CNC(=O)c2ccc(Cl)cc2Cl)c1C | i | i | i | i | i | 96 | i | i
Nc1nc(C(F)(F)F)cc(=O)[nH]1 | i | i | i | i | i | i | nt | nt
CN(C#N)c1nc(Cl)nc(Nc2cccc(Cl)c2)n1 | i | i | i | i | i | i | nt | nt
O=C(COC(=O)/C=C/c1ccccc1)Nc1cc(C(F)(F)F)ccc1N1CCOCC1 | i | i | i | i | i | 55 | 75 | i
O=C(NNc1ccc(C(F)(F)F)cc1[N+](=O)[O-])c1ccc(NS(=O)(=O)c2ccc(F)cc2)cc1 | 22 | i | i | i | i | i | nt | nt
COc1ccc(C#Cc2ccc3c(=O)c4ccccc4n(C)c3c2)cc1 | i | i | i | i | nt | i | nt | nt
Cn1nccc1C(=O)N1CCCC(C(=O)c2cccc3ccccc23)C1 (stereo not given) | i | i | i | i | i | 40 | i | i
COc1cc(NS(=O)(=O)c2ccc(N/C=C\C(=O)c3ccc(F)cc3)cc2)nc(OC)n1 | i | i | i | i | i | i | nt | nt
Cc1ccccc1C(=O)Nc1nc2c(C)csc2c(=O)s1 | i | i | i | i | i | 55 | i | i
N#CCCN(CCC#N)S(=O)(=O)c1ccc(C(=O)Nc2nc(-c3ccccc3)c(C(=O)c3ccccc3)s2)cc1 | 11.7 | i | i | i | i | i | nt | nt
COc1ccc(CCNC(=O)CCCN2C(=O)c3ccccc3C2=O)cc1 | i | i | i | i | i | i | nt | nt
CCOc1ccc(NC(=O)c2ccc(NC(=S)NC3CC3)cc2)cc1 | 31 | i | i | i | i | 38 | 28 | i
COc1ccc([N+](=O)[O-])cc1NC(=O)C(C)OC(=O)CC1CCCC1 (stereo not given) | i | i | i | nt | i | nt | nt | nt
O=C(N/N=C/c1cc(Cl)cc([N+](=O)[O-])c1O)c1ccc2c(c1)OCO2 | i | i | i | i | i | i | nt | nt
O=C(Nc1cccc(Cl)c1Cl)C1CC(=O)N(c2ccc(Br)cc2)C1 (stereo not given) | i | i | i | i | i | 60 | i | i
CCOc1ccccc1N1CCN(c2nc3ccccc3nc2C(C#N)C(=O)OC)CC1 (stereo not given) | i | i | i | i | i | i | nt | nt
O=C(Nc1ccc(-c2csc(Nc3cccc(C(F)(F)F)c3)n2)cc1)c1cc([N+](=O)[O-])cc(C(F)(F)F)c1 | 21 | i | i | i | i | i | nt | nt
COc1ccc(CCNC(=O)C(=O)N2CCCC2)cc1OC | i | i | i | i | i | i | nt | nt
CCOc1cc2c(C#N)c(N3CCNCC3)nc(N)c2c(N)n1 | i | i | i | i | i | i | nt | nt
Fc1ccc(NC(=S)NCCc2ccc(Cl)cc2)cc1 | 23 | i | i | i | i | i | nt | nt
Cc1ccc(OCC(=O)NC(=S)Nc2cccc(NC(=O)c3ccccc3)c2)cc1 | i | i | i | i | i | 29 | i | i
CCOC(=O)N/N=C(/C)c1ccc([N+](=O)[O-])o1 | nt | i | i | i | i | 36 | i | i
CCN(CC(=O)Nc1ccccc1OC)C(=O)c1cc(-c2ccccc2)nn1-c1ccccc1 | i | i | i | i | i | 45 | i | i
NC(=O)CSc1nnc(-c2ccc3c(c2)OCO3)o1 | i | i | i | i | i | i | nt | nt
SMILES | GRIN3A LBD mod | dFosB activator | ZTA DNA inh | TPT1 inhibitor | Rpn11 inh | EBNA-1 inhibitor | EBNA-1 inh conf | ZTA DNA inh trip
CCC(C)NC(=O)c1cc(S(=O)(=O)N2CCCCC2)c[nH]1 (stereo not given) | i | i | i | i | i | i | nt | nt
CC1=NN(c2ccccc2)C(=O)/C1=C/N(C)C | i | i | i | i | i | i | nt | nt
Cc1ccc(NC(=O)CSc2ccc(-c3ccccn3)nn2)cc1F | i | i | i | i | i | 36 | 53 | i
CC(=O)c1ccc(NC(=S)NC(=O)Cc2ccc(Cl)cc2)cc1 | i | ? | i | i | i | 31 | 43 | i
CCCc1c(C(=O)N/N=C/c2ccc(OCc3ccccc3)cc2)nnn1-c1nonc1N | nt | nt | nt | nt | i | nt | nt | nt
Cc1cc(S(=O)(=O)Nc2ccc(C(=O)N3CC(C)OC(C)C3)cc2)ccc1F (stereo not given) | i | i | i | i | i | i | nt | nt
COc1ccc(CNC(=O)[C@@H](NC(=O)C2CCN(C(=O)[C@@H](N)Cc3ccccc3)CC2)C(C)C)cc1 | i | i | i | i | i | i | nt | nt
N#C/C(=C\c1cccnc1)C(=O)Nc1ccc(Cl)cc1 | i | i | i | i | i | i | nt | nt
N#Cc1nc(-c2ccc(Cl)cc2)oc1NCc1cccc2c1OCO2 | i | ? | i | i | i | 28 | 30 | i
O=C1[C@@H]2Cc3c([nH]c4ccccc34)C(c3cccc([N+](=O)[O-])c3)N2C(=O)CN1C1CCN(Cc2ccccc2)CC1 (stereo not given in full) | nt | 82 | i | i | i | i | nt | nt
O=C(Nc1cc([N+](=O)[O-])ccc1Cl)C(Sc1ccccc1)c1ccccc1 (stereo not given) | i | i | i | i | i | i | nt | nt
COc1ccccc1NS(=O)(=O)c1cccc(C(=O)NCC(c2cccs2)N(C)C)c1 (stereo not given) | i | i | nt | nt | i | nt | nt | nt
N#Cc1cc2c(nc1SCC(=O)Nc1nccs1)CCCCC2 | i | i | i | i | i | 30 | i | i
CCOC(=O)C1C(C(C)=O)=C(c2ccccc2)c2ccccc2N1S(=O)(=O)C(F)(F)F (stereo not given) | 11.3 | i | nt | nt | i | nt | nt | nt
O=C(CSc1nnc(-c2ccco2)o1)c1ccccc1Cl | i | i | i | i | i | i | nt | nt
COc1ccc(NS(=O)(=O)c2cc([N+](=O)[O-])ccc2NN=Cc2ccccc2OCC(=O)O)cc1 | 40 | i | nt | nt | i | nt | nt | nt
CCc1cccc(CC)c1NC(=O)CN1CCN(c2ccccc2)CC1 | i | i | i | i | i | i | nt | nt
Nc1c2c(nc3sc4c(c13)CCCC4)-c1ccccc1CC2 | 22 | i | i | i | i | i | nt | nt
Cc1ccc(-c2nn(-c3cc(N4CCNCC4)ccc3[N+](=O)[O-])c(=O)c3ccccc23)cc1 | i | 35.0 | i | i | i | i | nt | nt
COc1ccc(CN(C)C(=O)Cn2ccc(N)nc2=O)cc1OC | i | i | i | nt | i | nt | nt | nt
Cc1onc(-c2ccccc2Cl)c1C(=O)OCC(=O)c1ccc2c(c1)OCCO2 | 12.0 | i | i | i | i | i | nt | nt
Cc1cc(CSc2ccccc2)ccc1NC(=O)c1cccc([N+](=O)[O-])c1 | i | ? | i | i | i | 28 | i | i
O=c1cc(-c2ccc(O)c(-c3c(O)cc(O)c4c(=O)cc(-c5ccc(O)cc5)oc34)c2)oc2cc(O)cc(O)c12 | 18 | 18 | i | i | i | 34 | 29 | i
Cc1cc(/C=N/NC(=O)c2ccc(O)cc2)c(C)n1C1CC1 | i | i | i | i | i | i | nt | nt
